RXFP1 ag – qHTS Assay for Agonists of the Relaxin Receptor RXFP1. Relaxin receptor 1 (Homo sapiens), Q9HBX9. HEK293T-RXFP1 cAMP TR-FRET, 30 min; response scale: percent of porcine relaxin response, buffer zero. Potency, µM (doses to about 57.5 µM), without a hit: top-dose activation, most hits filed as activators. 370,000 compounds, 0.3% hits. AID 2676, 2010; further: potency means the concentration at half of the fitted maximal effect; on the % scale 0 is the no-effect control and ±100 the full control effect; nearly all actives have a fitted effect of over 60% in size
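HEK293T cells stably expressing RXFP1 were pretreated with the PDE4 inhibitor Ro 20174, exposed to compounds for 30 min at 37C, lysed, and cAMP was read by TR-FRET. Data normalized to buffer (basal) and 29 nM porcine relaxin (100%).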
NPSR antagonist – qHTS Assay for Antagonists of the Neuropeptide S Receptor: cAMP Signal Transduction; Q6W5P4; CHO-NPSR cells, cAMP TR-FRET, antagonist mode; Potency, µM (top dose mostly 38.3 µM), without a hit: at the highest dose activity change, negative = inhibition, most hits filed as inhibitors; 220,000 compounds, 1% hits; further: potency means the concentration at half of the fitted maximal effect; on the % scale 0 is the no-effect control and ±100 the full control effect; nearly all actives have a fitted effect of over 50% in size
Target sequence (Q6W5P4 whole entry, looked up): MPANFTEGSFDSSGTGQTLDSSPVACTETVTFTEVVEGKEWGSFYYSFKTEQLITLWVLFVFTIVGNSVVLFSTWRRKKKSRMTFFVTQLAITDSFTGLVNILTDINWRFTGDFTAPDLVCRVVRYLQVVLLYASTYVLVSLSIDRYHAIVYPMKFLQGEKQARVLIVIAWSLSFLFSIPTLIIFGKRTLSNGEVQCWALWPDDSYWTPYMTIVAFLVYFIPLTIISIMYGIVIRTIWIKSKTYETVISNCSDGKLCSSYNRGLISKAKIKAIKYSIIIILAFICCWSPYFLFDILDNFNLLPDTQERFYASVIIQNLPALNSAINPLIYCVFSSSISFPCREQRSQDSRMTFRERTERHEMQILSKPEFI
RXFP1 antag – qHTS Assay for Antagonists of the Relaxin Receptor RXFP1; HEK293-RXFP1, relaxin-stimulated cAMP HTRF, 30 min; active compounds read low; activity change, negative = inhibition, % at 57.5 µM; 350,000 compounds, 0.59% hits; Relaxin receptor 1 (Homo sapiens), Q9HBX9;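 active means activity change of -60% or lower, but not beyond a set lower limit; inconclusive means change between -60% and -40%, or beyond the set limit; inactive means change above -40%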; further: on the % scale 0 is the no-effect control and ±100 the full control effect
Giardia kill – Small Molecules that selectively kill Giardia lamblia: qHTS; activity change, % at 7.66 µM, hits read low; 340,000 compounds, 0.15% hits; AID 540267, 2011; Giardia lamblia trophozoite viability; in the data active means activity change below about -80%; inconclusive means between about -30% and that limit;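 further: parasites exposed to compound for two days anaerobically before the ATP read; on the % scale 0 is the no-effect control and ±100 the full control effect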
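Anaerobic 48 hrs incubation at 37 deg C of 100 trophozoites/well with test compounds; ATPLite 1-Step luminescence, 15-30 min RT, reports cellular ATP as viability.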
IL2 activator – qHTS of IL-2 Activators | AID 652025, 2013 | activation, % (series mostly up to about 46 µM) | IL-2 activation reporter assay, cell-based qHTS; stimulated with anti-CD3/CD4/CD28 beads; in transgenic mouse T cells | 360,000 compounds, 0.065% hits; in the data active means activation above about 50%; inconclusive means mostly about 30% to 49%; further: 0% is about no effect
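First, unstimulated transgenic mouse T cells were exposed to compound for 60 min. Next, anti-CD3/anti-CD4-coated beads with anti-CD28 were added. Finally, after 18 h at 37 degrees C, EGFP and DsRed were imaged.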
BRCA1 expr up – qHTS Assay to Identify Small Molecule Activators of BRCA1 Expression | MCF7-BRCA1-FFLuc reporter, luminescence, 48 h; response scale: scaled: vehicle 0%, 10 µM genistein 100% | Potency, µM (series often up to 46.1 µM), for inactives: at the highest dose activation, hits mostly activators | 380,000 compounds, 1.1% hits | AID 624202, 2012; further: potency means the concentration at half of the fitted maximal effect; nearly all actives have a fitted effect of over 80% in size
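First, MCF7-BRCA1-FFLuc cells (2000/well) attach for 2 h; next, compounds are pin-added and incubated 48 h at 37 °C; finally, luciferase reagent is added and luminescence read after 15 min.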
The depositor's hits bear a star; [ ] = dose if it differs, or a comment. In the library only some 1.9% were active in any assay of this set; here they are far more common. Unless noted, the call rests on the fitted dose curve; in most records, active means well fitted curve in the direction sought with a large enough effect; inconclusive means small, poorly fitted or top-dose-only effect, or another doubt; inactive means no such curve, though single readings can be large; an effect the other way counts as inactive or inconclusive.

Screening CN1/C(=C\C=C\C2=[N+](C)c3ccc4ccccc4c3C2(C)C)C(C)(C)c2ccccc21 returned RXFP1 ag 16.6% and NPSR antagonist 7.94µM*.
`CCN1/C(=C/C=C/C2=[N+](CC)c3ccccc3C2(C)C)C(C)(C)c2ccccc21` gave RXFP1 antag inconclusive, IL2 activator -5.6 and BRCA1 expr up -85.6%.
`NS(=O)(=O)c1ccc(N=Cc2c(O)n(C3CCCCC3)c(=O)n(C3CCCCC3)c2=O)cc1` gave RXFP1 ag 0.8%, NPSR antagonist 10µM*, RXFP1 antag -8.4, Giardia kill 0.1, IL2 activator -3.3 and BRCA1 expr up -46.0%.
`CCN(CC)c1ccc(C=C2C(=O)NC(=S)NC2=O)cc1` gave RXFP1 ag 1.8%, NPSR antagonist inconclusive, RXFP1 antag inconclusive, Giardia kill -4.8, IL2 activator -0.8 and BRCA1 expr up -79.5%.
Screening FC(F)(F)c1ccc2c(c1)ncn2C1CCN(Cc2nnnn2C2CCCCC2)CC1 returned RXFP1 ag -0.5%, NPSR antagonist inconclusive, RXFP1 antag -74.2*, Giardia kill 6.3, IL2 activator -1.3 and BRCA1 expr up -29.6%.
For CN(C)CCc1c[nH]c2cccc(OP(=O)(O)O)c12 the results were RXFP1 antag 18.4.
COC[C@@H](NC(C)=O)C(=O)NCc1ccccc1 was read as RXFP1 antag 13.8.
`C=C(C=O)C[C@@H]1C[C@H](O)C2OC3C[C@]4(C)OC5/C=C\CC6OC7C(CC=CCC6OC5CCCC4OC3CC2O1)OC1CC2OC3CC(=O)OC3C[C@@H](C)C[C@@]2(C)OC1C[C@@H]7C` (some centres not stated) gave RXFP1 ag -1.0%, NPSR antagonist 0.794µM*, Giardia kill -4.6, IL2 activator -0.7 and BRCA1 expr up -23.4%.
`Nc1ccc2c(c1)oc1ccccc12` gave RXFP1 ag 0.9%, NPSR antagonist 0.3%[46.1 µM], RXFP1 antag -3.4, Giardia kill -5.6, IL2 activator -0.1 and BRCA1 expr up 7.08µM*.
O=c1[nH]c2cc(Cl)ccc2n1C1CCNCC1 was read as RXFP1 antag 17.1.
CC(=O)c1ccc2c(c1)C1C(Cl)C(Sc3ccccc3[N+](=O)[O-])CC1C(c1ccccc1)N2 (configuration not stated) was read as RXFP1 ag -8.5%, NPSR antagonist inconclusive, RXFP1 antag -81.1*, Giardia kill -5.2, IL2 activator -1.3 and BRCA1 expr up -41.1%.
Screening CN(C)c1ncc(/C=C2/C(=O)NC(=S)N(C3CCCCC3)C2=O)cn1 returned RXFP1 ag 0.3% and NPSR antagonist 10µM*.
For COc1ccc2nc(NC3=NCCN3)sc2c1 the results were RXFP1 ag 2.0%, NPSR antagonist 9.0%, RXFP1 antag -3.5, Giardia kill -11.7, IL2 activator 0.5 and BRCA1 expr up 1.26µM*.
Screening O=C(Nc1ccccc1F)Oc1cccc(OC(=O)Nc2ccccc2F)c1 returned RXFP1 ag 3.9%, NPSR antagonist inconclusive, RXFP1 antag -4.2, Giardia kill 19.9, IL2 activator -2.7 and BRCA1 expr up 74.7%.
O=[N+]([O-])/N=C1\NCCN1Cc1ccc(Cl)nc1 was read as RXFP1 antag 5.6.
`O=C1CN2CCOC2(c2ccccc2Cl)c2cc(Cl)ccc2N1` (configuration not stated) gave RXFP1 antag -8.2.
Screening O=C(Oc1ccc2ccccc2c1Cl)N1CCCC1 returned RXFP1 ag -0.8%, NPSR antagonist -9.8%[46.1 µM], RXFP1 antag 1.7, Giardia kill -22.1, IL2 activator -3.0 and BRCA1 expr up 4.47µM*.
Screening CCN(CC)c1ccc(/C=N/c2sc3c(c2C#N)C2CCN3CC2)c(O)c1 returned RXFP1 ag -0.7%, NPSR antagonist -19.4%, RXFP1 antag -15.0, Giardia kill 10.8, IL2 activator 52.9* and BRCA1 expr up -25.3%.
For C[C@@H]([C@@H](O)c1ccccc1)N(C)C(=O)Cc1ccccc1 the results were Giardia kill 2.1, IL2 activator -1.4 and BRCA1 expr up 3.5%.
CN(C)CC(C(=O)Cc1ccccc1)c1ccccc1 (configuration not stated) was read as RXFP1 antag -118.4*, Giardia kill 3.3, IL2 activator -0.7 and BRCA1 expr up -92.1%.
Screening CC(=O)c1ccc2c(c1)C1C(Cl)C(Sc3ccccc3[N+](=O)[O-])CC1C(c1ccccc1[N+](=O)[O-])N2 (configuration not stated) returned RXFP1 ag -2.3%, NPSR antagonist -20.6%[46.1 µM], RXFP1 antag -26.8, Giardia kill 11.0, IL2 activator -3.0 and BRCA1 expr up -37.8%.
[Hg+][c]1ccccc1 was read as BRCA1 expr up -43.6%.
For COc1cc(CC(C)N)c(OC)cc1Br (configuration not stated) the results were RXFP1 antag 15.2.
For CN1CC=C(/C=C/c2ccc(-c3ccccc3)cc2)CC1 the results were RXFP1 ag 2.3%, RXFP1 antag -5.8, Giardia kill 30.4, IL2 activator -0.6 and BRCA1 expr up 8.91µM*.
`COc1ccc(OC)c(CC(C)N)c1` (configuration not stated) gave RXFP1 antag 16.6.
`CSc1ncc(/C=C2/C(=O)NC(=O)N(C3CCCCC3)C2=O)cn1` gave RXFP1 ag 0.0%, NPSR antagonist inconclusive, RXFP1 antag -12.8, Giardia kill 9.5, IL2 activator 0.8 and BRCA1 expr up 5.2%.
Screening ClC1=C(Cl)[C@]2(Cl)[C@@H]3[C@@H]4C[C@@H]([C@H]5O[C@@H]45)[C@@H]3[C@@]1(Cl)C2(Cl)Cl returned RXFP1 antag -20.9.
Screening CC(C)CN(CC(C)C)c1ccc(C=C2C(=O)NC(=S)NC2=O)cc1[N+](=O)[O-] returned RXFP1 ag -0.2%, NPSR antagonist inconclusive, RXFP1 antag -63.2*, Giardia kill -2.3, IL2 activator 0.0 and BRCA1 expr up -60.6%.
For COc1ccc2oc(-c3cccc(NC(=O)c4ccc(C#N)cc4F)c3)nc2c1 the results were RXFP1 ag inconclusive and BRCA1 expr up 48.6%.
Screening CN1CC[C@]23c4c5ccc(O)c4OC2C(O)CCC3[C@H]1C5 (some centres not stated) returned RXFP1 antag 15.7.

Bioassay records (PubChem)
